Inconclusive results are not listed. A call without a number means that no potency is given here. The source made the active and inactive calls. Calls come from the whole dose curve; as a rule, active = well fitted cell-killing curve with a large enough effect; inconclusive = small, poorly fitted or top-dose-only effect, or effect the other way; inactive = no such curve, though single readings can be large or run the other way.
What was measured:
[1] = Viability qHTS for spleen associated tyrosine kinase inhibitor (SYKi) naive MV4-11 cells (AID 1963823); note: nearly all actives have a fitted effect of over 40% in size
Procedure, shortened: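 Read-out: CellTiter-Glo luminescence. Exposure: 72 hr, 37 C, 5% CO2, 95% humidity. Cells: MV4-11 without SYK inhibitor history, 500/well, qHTS format.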

[2] = Viability qHTS for spleen associated tyrosine kinase inhibitor (SYKi) drug resistant MV4-11 cells (AID 1963824); note: nearly all actives have a fitted effect of over 35% in size
Procedure, shortened: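 SYK-inhibitor-resistant MV4-11 AML cells were seeded at 500 per well onto compound and cultured 72 hours (37 °C, 5% CO2). CellTiter-Glo was then added, and after 10 min at room temperature, luminescence gave viability.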
Potency is the fitted concentration of half-maximal effect.

| Structure (SMILES) | Potency [1] | Potency [2] |
| --- | --- | --- |
| CC(=O)/C=C/[C@H]1[C@](C)(O)[C@@H](O)[C@H](OC(C)=O)C2C(C)(C)CCC[C@@]21C (stereo partly specified) | inactive | inactive |
| C/C(CO)=C1/CCC23COC(C2)C(O)(C(=O)O)CCC13 (stereo unspecified) | inactive | inactive |
| C/C(=N\N=C(N)N)c1ccc(NC(=O)Nc2ccc(/C(C)=N/N=C(N)N)cc2)cc1 | 2060 nM (active) | 731 nM (active) |
| COc1cc(C(=O)OCC2=CCC3C(C(=O)O)=COC(O[C@@H]4O[C@H](CO)[C@@H](O)[C@H](O)[C@H]4O)C23)ccc1O (stereo partly specified) | inactive | inactive |
| CCOC(=O)c1cnn(-c2ccc(NC(=O)C(Cl)=C(Cl)Cl)cc2)c1C(F)(F)F | 580 nM (active) | 366 nM (active) |
| Cc1cn([C@H]2C[C@H](O)[C@@H](CO)O2)c(=O)nc1N | inactive | inactive |
| CC(C)(O)C1CCC(C)(C2CCC3(C)C4CCC5C(C)(C(=O)OC6OC(CO)C(O)C(O)C6O)C(O)CC(O)C56CC46CCC23C)O1 (stereo unspecified) | inactive | inactive |
| C=C1CC23CC1CCC2C12OC(=O)C(C)(CCC1O)C2C3C(=O)O (stereo unspecified) | inactive | inactive |
| O=c1cc[nH]c(=S)[nH]1 | inactive | 11900 nM (active) |
| COC(=O)C1=COC(OC2OC(CO)C(O)C(O)C2O)C2C1C=CC2(O)CO (stereo unspecified) | inactive | inactive |
| CC(C)NC[C@H](O)COc1ccc(CCOCC2CC2)cc1 | inactive | inactive |
| COc1ccc(CC2NCCc3c2[nH]c2ccc(C)cc32)cc1OC (stereo unspecified) | 9200 nM (active) | 7310 nM (active) |
| COc1cc(C[C@H]2COC(=O)[C@@H]2Cc2ccc(O)c(OC)c2)ccc1O | inactive | inactive |

Reference: PubChem BioAssay (NCATS)
